Test [1] has as its target Nuclear respiratory factor 1 (Homo sapiens) (UniProt Q16656). Briefly: ATG_NRF1_CIS: Attagene CIS-FACTORIAL HepG2 Assay for human Nuclear Respiratory Factor 1 (NRF1) Orphan Gene (AID 2282987). The note with it: HepG2 NRF1 cis-element reporter, Attagene multiplex; actives raise or lower the signal. The procedure, abridged:
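Reporter mRNA induction or loss in HepG2 cells after 24 h dosing; cis-regulated reporter constructs report endogenous transcription-factor activity. Quantified by RT-PCR/capillary electrophoresis fluorescence, DMSO-referenced.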

Test [2] can be described thus: ATG_NFI_CIS: Attagene CIS-FACTORIAL HepG2 Assay for human Nuclear Factor I (NFI) (AID 2282989). To be noted: HepG2 cis-regulatory reporter, NFI response element transcription; actives raise or lower the signal. Put shortly: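 Cells: human liver HepG2, transiently transfected with promoter-regulated reporter transcription units. Exposure 24 h. Detection: fluorescent RT-PCR products separated by capillary electrophoresis, normalised to DMSO negative control.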

Test [3] addresses Myc proto-oncogene protein (Homo sapiens) (UniProt P01106). Briefly: ATG_Myc_CIS: Attagene CIS-FACTORIAL HepG2 Assay for human Myelocytomatosis (Myc) Proto-Oncogene Transcription Factor (AID 2282990). The note with it: HepG2, Attagene cis-reporter transcription factor activity; actives raise or lower the signal. The procedure, abridged: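 Transiently transfected HepG2 cells bearing cis-promoter reporter units for endogenous transcription factors; 24 h exposure. Reporter mRNA measured by RT-PCR, 6-FAM primer extension, HpaI cut and capillary electrophoresis; bidirectional fit relative to DMSO.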

A short description of test [4]: ATG_NRF2_ARE_CIS: Attagene CIS-FACTORIAL HepG2 Assay for human Nuclear Factor Erythroid 2 Related Factor 2 (NFR2) response to Antioxidant Response Elements (ARE) (AID 2282992).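 As to AC50: reporter mRNA level measured by RT-PCR and capillary electrophoresis fluorescence.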 The note with it: HepG2 Attagene ARE/NRF2 reporter, transcription factor activity; actives raise or lower the signal. Put shortly: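 Multiplexed reporter mRNA profiling in HepG2 after a 24 h chemical exposure. Curves fitted in both directions relative to DMSO negative control.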

Test [5] in a line: ATG_Oct_MLP_CIS: Attagene CIS-FACTORIAL HepG2 Assay for human Octamer-Binding Transcription Factor (Oct) (AID 2282993). The note with it: HepG2 Attagene cis-factorial Oct reporter, mRNA; actives raise or lower the signal. The procedure, abridged: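 HepG2, transient MRTU transfection, cis promoter elements; 24 h dosing; RT-PCR/CE fluorescence read-out of reporter mRNA; fit both directions vs DMSO.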

The target in test [6] is Cellular tumor antigen p53 (Homo sapiens) (UniProt P04637). Briefly: ATG_p53_CIS: Attagene CIS-FACTORIAL HepG2 Assay for human p53 Transcription Factor (AID 2282994). To be noted: HepG2 p53 cis-element reporter, Attagene mRNA; actives raise or lower the signal. The procedure, abridged: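 Multiplexed reporter mRNA assay in human HepG2 liver cells; cis-regulated units report endogenous factor activity. Values come from bidirectional curve fitting against DMSO negative control after 24 h treatment.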
Chain of Cellular tumor antigen p53 (Homo sapiens) (P04637 whole entry, looked up): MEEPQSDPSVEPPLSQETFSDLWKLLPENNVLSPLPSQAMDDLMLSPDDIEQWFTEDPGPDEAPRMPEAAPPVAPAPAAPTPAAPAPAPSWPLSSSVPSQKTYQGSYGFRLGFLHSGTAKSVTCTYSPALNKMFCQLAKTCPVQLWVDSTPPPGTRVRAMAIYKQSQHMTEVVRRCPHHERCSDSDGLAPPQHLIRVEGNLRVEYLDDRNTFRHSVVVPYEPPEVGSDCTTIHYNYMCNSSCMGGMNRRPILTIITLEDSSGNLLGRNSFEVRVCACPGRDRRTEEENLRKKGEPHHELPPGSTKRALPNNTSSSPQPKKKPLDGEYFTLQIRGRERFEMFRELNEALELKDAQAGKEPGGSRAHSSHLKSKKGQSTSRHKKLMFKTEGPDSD

Test [7] in a line: BSK_3C_TissueFactor: BioMAP Diversity Plus: 3C Assay for Tissue Factor Biomarker Activity (AID 2282997). The note with it: BioMAP 3C HUVEC, tissue factor biomarker readout; actives raise or lower the signal. Put shortly:
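Values derive from bidirectional curve fitting against DMSO of Tissue Factor ELISA signals, taken 24 h after dosing primary human umbilical vein endothelial cells.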

A short description of test [8]: BSK_3C_uPAR: BioMAP Diversity Plus: 3C Assay for Urokinase-type plasminogen activator receptor (uPAR) Biomarker Activity (AID 2282998). To be noted: BioMAP 3C HUVEC, uPAR biomarker ELISA; actives raise or lower the signal. Put shortly:
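A multiplexed primary-cell system built on human umbilical vein endothelium was used, with chemical present for 24 h before reading. Cell-surface uPAR was detected by ELISA; signal change in either direction counted against DMSO.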
Background: ELISA stands for enzyme-linked immunosorbent assay.

Test [9] in a line: BSK_3C_VCAM1: BioMAP Diversity Plus: 3C Assay for Vascular cell adhesion molecule 1 (VCAM1) Biomarker Activity (AID 2282999). To be noted: BioMAP 3C HUVEC, VCAM1 ELISA, cytokine-stimulated; actives raise or lower the signal. Put shortly:
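Human umbilical vein endothelial cells (3C system), biomarker read by ELISA 24 h after dosing; bidirectional fit against DMSO baseline. Cytotoxicity tracked by SRB total-protein staining in parallel cultures at biomarker time.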

More than one record can exist for a structure, and the calls need not agree. The source made the active and inactive calls. The calls were made as follows: active = hit-call score of the fitted dose curve at least 0.9, where 1 is the maximum; inactive = score below 0.9.

The source of these data is PubChem BioAssay (EPA / NIEHS).

Chain of Myc proto-oncogene protein (Homo sapiens) (P01106 whole entry, looked up): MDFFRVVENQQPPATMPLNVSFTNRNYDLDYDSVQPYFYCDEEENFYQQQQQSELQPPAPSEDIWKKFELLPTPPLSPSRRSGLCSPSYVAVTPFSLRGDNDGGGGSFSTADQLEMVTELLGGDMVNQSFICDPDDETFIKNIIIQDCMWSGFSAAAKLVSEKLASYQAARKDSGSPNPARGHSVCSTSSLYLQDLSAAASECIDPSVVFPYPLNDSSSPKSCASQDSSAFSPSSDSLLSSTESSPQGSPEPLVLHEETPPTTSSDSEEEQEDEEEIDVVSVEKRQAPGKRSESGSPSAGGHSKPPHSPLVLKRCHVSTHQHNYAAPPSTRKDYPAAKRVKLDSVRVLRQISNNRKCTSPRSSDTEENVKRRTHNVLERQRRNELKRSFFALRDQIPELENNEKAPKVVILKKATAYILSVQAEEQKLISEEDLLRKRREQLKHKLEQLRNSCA
Chain of Nuclear respiratory factor 1 (Homo sapiens) (Q16656 whole entry, looked up): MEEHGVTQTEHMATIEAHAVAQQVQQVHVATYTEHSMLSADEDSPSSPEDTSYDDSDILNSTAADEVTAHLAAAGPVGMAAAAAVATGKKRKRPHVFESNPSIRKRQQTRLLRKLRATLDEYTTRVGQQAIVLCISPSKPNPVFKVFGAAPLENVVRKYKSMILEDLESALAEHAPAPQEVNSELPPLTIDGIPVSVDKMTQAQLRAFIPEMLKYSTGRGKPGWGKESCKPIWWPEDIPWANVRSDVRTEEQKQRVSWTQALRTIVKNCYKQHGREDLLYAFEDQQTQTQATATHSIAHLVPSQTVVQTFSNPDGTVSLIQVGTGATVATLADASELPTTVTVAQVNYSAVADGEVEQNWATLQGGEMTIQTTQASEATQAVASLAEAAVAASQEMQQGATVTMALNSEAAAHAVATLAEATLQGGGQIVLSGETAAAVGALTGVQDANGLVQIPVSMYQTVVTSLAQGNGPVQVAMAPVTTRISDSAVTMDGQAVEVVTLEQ

As to `Oc1ccc(Cl)cc1Cl`, the call in test [1], in test [2], in test [3], in [5], in [6] and in test [7] was inactive. The outcome in test [8] and in [9] was inactive. Moreover, the AC50 in test [4] is 36.3 µM (active).
For the compound `ClC1=C(Cl)[C@]2(Cl)[C@@H]3[C@@H]4C[C@@H]([C@H]5O[C@@H]45)[C@@H]3[C@@]1(Cl)C2(Cl)Cl`, the compound was called inactive in test [1], in [2], in test [3], in test [5], in test [6] and in [7]. Also, the result in test [8] and in test [9] was inactive.
For `C[C@]12CCC(=O)C=C1CC[C@@H]1[C@@H]2CC[C@]2(C)C(=O)CC[C@@H]12`, the compound was called inactive in test [1], in test [2], in test [3], in test [5], in test [6] and in test [7]. Also, the result in test [8] and in [9] was inactive.
`O=C(NC(=O)c1cc(F)c(F)cc1Cl)Nc1cc(F)ccc1N1CCC(C(=O)O)CC1`: the compound was classed as inactive in test [1], in [2], in [3], in [5], in [6] and in test [7]. The outcome in [8] and in test [9] was inactive. Also, in test [4], the AC50 is 16.5 µM (active).
As to `CCNc1nc(NC(C)C)nc(SC)n1`, the result in [1], in [2], in test [3], in [5], in test [7] and in test [8] was inactive. For the same compound, in test [9], the outcome was inactive.
In the case of `CCCN(CCC)N=O`, the compound was classed as inactive in test [1], in test [2], in test [3], in test [4], in test [5] and in test [6]. Moreover, the outcome in test [7], in test [8] and in test [9] was inactive.
`COS(=O)(=O)OC`: the compound was classed as inactive in [1], in test [2], in test [3], in test [4], in test [5] and in test [6]. For the same compound, the outcome in [7], in [8] and in test [9] was inactive.
`CCOC(=O)C(O)(c1ccc(Cl)cc1)c1ccc(Cl)cc1`: the call in test [1], in test [2], in test [3], in test [5] and in test [6] was inactive. Further, the AC50 in [7] was 33.5 µM (active); in test [8] it was 31.7 µM (active); in test [9], 34.7 µM (active).
As to `CCC(C)c1cc([N+](=O)[O-])cc([N+](=O)[O-])c1O` (stereo unspecified), the call in [1], in test [2], in test [3], in test [6] and in test [7] was inactive. Also, the AC50 was 14.1 µM (active) in test [4], 16.4 µM (active) in test [5], 9.09 µM (active) in [8] and 8.86 µM (active) in [9].
Regarding `c1ccc(-c2ccccc2)cc1`, the compound was classed as inactive in [1], in test [2], in test [3], in test [5], in [7] and in test [8]. Moreover, in test [9], the result was inactive. Besides, the AC50 in [6] was 197 µM (active).
`CC(C)C(=O)OCC(C)(C)C(OC(=O)C(C)C)C(C)C` (stereo unspecified): the compound was called inactive in [1], in test [2], in test [3], in [5], in test [6] and in test [7]. Moreover, the outcome in test [8] and in [9] was inactive.
As for `COc1ccc(O)c(C(C)(C)C)c1`, the compound was classed as inactive in test [1], in test [2], in test [3], in [6], in [7] and in test [8]. For the same compound, the outcome in test [9] was inactive. In addition, the AC50 is 39 µM (active) in test [4] and 143 µM (active) in test [5].
With `Clc1ccc(C(Cl)(Cl)Cl)cc1`, the result in [1], in test [2], in [3], in test [4], in test [5] and in [6] was inactive. Further, the outcome in test [7], in [8] and in test [9] was inactive.
In the case of `Nn1cnnc1`, the outcome in test [1], in test [2], in test [3], in test [5], in test [6] and in [7] was inactive. The outcome in test [8] and in test [9] was inactive.
With `CN(C)c1nc(=O)n(C2CCCCC2)c(=O)n1C`, the result in [1], in test [2], in test [3], in test [4], in [5] and in test [7] was inactive. Further, the result in test [8] and in test [9] was inactive.
Turning to `Cc1cc(-c2ccc(N)c(C)c2)ccc1N`, the outcome in test [1], in [2], in [3], in [5], in [6] and in test [7] was inactive. In addition, the outcome in [8] and in [9] was inactive. For the same compound, in test [6], the AC50 was 100 µM (active).
For `Cc1ccccc1O`, the outcome in test [1], in test [2], in [3], in test [5], in test [6] and in test [7] was inactive. The result in test [8] and in test [9] was inactive.
On to `C=CC(N)=O`, for which the compound was classed as inactive in test [1], in test [2], in test [3], in [6], in test [7] and in [8]. Further, the result in test [9] was inactive. Moreover, the AC50 in test [5] was 172 µM (active).

Broadly, the AC50 is the midpoint of the concentration-response curve, whichever way the signal moves.
